The results in this text go back to PubChem BioAssay (EPA / NIEHS).

The structures appear in SMILES notation. Activity calls are given as the source filed them. How the source made its calls: active means hit-call score of the fitted dose curve at least 0.9, where 1 is the maximum; inactive means score below 0.9.

Sequence of Myc proto-oncogene protein (Homo sapiens) (P01106 whole entry, looked up): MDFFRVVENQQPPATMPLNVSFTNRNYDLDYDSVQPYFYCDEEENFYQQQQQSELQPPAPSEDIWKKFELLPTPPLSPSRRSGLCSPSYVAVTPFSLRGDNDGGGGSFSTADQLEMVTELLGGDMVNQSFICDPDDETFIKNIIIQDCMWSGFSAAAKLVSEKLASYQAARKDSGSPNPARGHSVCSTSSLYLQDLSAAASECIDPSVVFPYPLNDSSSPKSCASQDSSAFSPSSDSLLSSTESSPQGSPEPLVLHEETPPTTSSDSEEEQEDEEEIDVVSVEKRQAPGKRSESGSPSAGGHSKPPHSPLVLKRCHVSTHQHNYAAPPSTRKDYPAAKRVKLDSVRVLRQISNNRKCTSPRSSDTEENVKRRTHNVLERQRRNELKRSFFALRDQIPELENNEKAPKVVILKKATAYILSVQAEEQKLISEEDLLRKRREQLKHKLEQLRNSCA

This test has as its target Myc proto-oncogene protein (Homo sapiens) (UniProt P01106). Briefly: ATG_Myc_CIS: Attagene CIS-FACTORIAL HepG2 Assay for human Myelocytomatosis (Myc) Proto-Oncogene Transcription Factor (AID 2282990). The conditions noted are these: HepG2, Attagene cis-reporter transcription factor activity; actives raise or lower the signal. How it is done:
ATG_CIS is a cell-based, multiplexed-readout assay that uses HepG2, a human liver cell line, with measurements taken at 24 hours after chemical dosing in a 24-well plate.ATG_Myc_CIS is one of 52 assay component(s) measured or calculated from the ATG_CIS assay. It is designed to make measurements of mRNA induction, a form of inducible reporter, as detected with fluorescence intensity signals by Reverse transcription polymerase chain reaction (RT-PCR) and Capillary electrophoresis technology.Data from the assay component ATG_Myc_CIS was analyzed into 1 assay endpoint. This assay endpoint, ATG_Myc_CIS, was analyzed with bidirectional fitting relative to DMSO as the negative control and baseline of activity. Using a type of inducible reporter, measures of mRNA for gain or loss-of-signal activity can be used to understand the reporter gene at the transcription factor-level as they relate to the gene MYC. Furthermore, this assay endpoint can be referred to as a primary readout, because this assay has produced multiple assay endpoints where this one serves a reporter gene function. To generalize the intended target to other relatable targets, this assay endpoint is annotated to the dna binding intended target family, where the subfamily is basic helix-loop-helix leucine zipper.
Human liver HepG2 cells are transiently transfected with multiple reporter transcription units (MRTUs) in 6-well plates using FuGene 6 reagent (Roche; 3 ml FuGene/1 mg DNA). The MRTU constructs are regulated by a cis-regulating element (promoter). […] A major difference between the CIS and TRANS system is that in CIS activities of endogenous TFs are measured, whereas the TRANS assay evaluates changes in activities of exogenous, chimeric NR-Gal4 proteins. […] At the end of 24 hour incubation, total RNA was isolated using TriZol reagent (Invitrogen). The isolated RNA is then reverse-transcribed using oligo(dT) primer and Mo-MLV reverse transcriptase (Invitrogen) with DNAse I (Ambion) treatment for 30 min. The one-tenth of the produced cDNA was amplified by PCR using Taq DNA polymerase (Invitrogen) and two reporter sequence-specific primers. The PCR products were fluorescently labeled by primer extension with 6-arboxyfluorescein (6-FAM) 5'-labeled reporter sequence-specific primer (2 min at 95 C, 20 s at 68 C and 10 min at 72 C) and these products were digested with 5U of HpaI (New England Biolabs) for 2h at 37 C. The fragments were purified using Qiaquick PCR columns (Qiagen), analyzed on an ABI 3130xL genetic analyzer (Applied Biosystems) with peak positions identified by using a set of X-rhodamine (ROX)-labeled MapMarker1000 molecular weight standards (BioVentures). The raw capillary electrophoresis data was processed using Attagraph software (Attagene).
For the compound `Cn1c(=O)cc(Oc2ccc(F)cc2F)c2cnc(NCC(C)(C)O)nc21`, the call was inactive.

For `CC(C)=CCC/C(C)=C/CO`, the outcome was inactive. The same measure, in the same setting: in the case of `CCCCCCCCCCCCCCCO` it was “inactive”.

One may read the AC50 as the midpoint of the concentration-response curve, whichever way the signal moves. For `CC(C)c1cccc(C(C)C)c1N1C(=O)c2ccc(O)cc2C1=O`, the AC50 is 164 µM (active).

As to `O=C1CCCCCN1`, the result was inactive.

In the case of `Cc1c(-c2cccnc2)c2ccccc2n1CCCCC(=O)O`, the call was inactive.

As for `CCNc1ccccc1`, the compound was classed as inactive. With `C=CC(=C)CCC=C(C)C`, the call was inactive. Still for that read-out and setting: in the case of `C1N2CN3CN1CN(C2)C3` it was “inactive”. Regarding `O=C(NS(=O)(=O)/C=C/c1ccccc1)c1ccc(F)cc1Cl`, the compound was called inactive. Regarding `Oc1ccc2c(c1)-c1ccccc1C2`, the AC50 is 63.1 µM (active). Same read-out and setting: the same measure for `Fc1ccccc1[C@@H](F)COC1CCC(Nc2ncnc3[nH]ncc23)CC1` (stereo not given in full): 25.4 µM (active); for `O=C(CCCCCCCCc1cccnc1)N1CCC(C=C(c2ccccc2)c2ccccc2)CC1`: 8.5 µM (active). Take `CN(C)c1ccc(Cc2ccc(N(C)C)cc2)cc1`: the result was inactive.

As to `CCC(C)(C)C(=O)O[C@H]1C[C@@H](C)C=C2C=C[C@H](C)[C@H](CC[C@@H]3C[C@@H](O)CC(=O)O3)[C@H]21`, the call was inactive. The same measure, in the same setting: in the case of `CN(C)c1ccc(N=NS(=O)(=O)O)cc1` it was “inactive”. Same read-out and setting: the same measure for `O=C(O)CCN(C1(C(=O)NO)CCCC1)S(=O)(=O)c1ccc(Oc2ccc(F)cc2)cc1`: “inactive”; for `CCOC(=O)COc1ccc2c(c1)CC(NCC(O)c1cccc(Cl)c1)CC2` (stereo not given): “inactive”; for `O=c1[nH]c2ccc(S(=O)CCN3CCC(Cc4ccc(F)cc4)CC3)cc2o1` (stereo not given): “inactive”. Consider `CCCCCCc1ccc(O)cc1O`, for which the compound was classed as inactive. Still for that read-out and setting: in the case of `O=C1CCC(N2C(=O)c3ccccc3C2=O)C(=O)N1` (stereo not given) it was “inactive”; in that of `CC(C)=CCCC(C)CCO` (stereo not given), “inactive”.

In the case of `CCCN(C1CCN(C(=O)C2CCNCC2)CC1)[C@@H]1CCc2ccc(OC)cc2C1`, the AC50 is 175 µM (active). `CC/C(=C\C(=N/O)C(N)=O)C(C)[N+](=O)[O-]` (stereo not given): the outcome was inactive. For the compound `NC(=O)NO`, the compound was classed as inactive. As for `COCCOc1cc2cc(C(=O)NC3CCN(C(C)C)CC3)n(CC(=O)Nc3ccc(Cl)cn3)c2cn1`, the outcome was inactive. Still for that read-out and setting: in the case of `Cn1cnc([N+](=O)[O-])c1Sc1ncnc2nc[nH]c12` it was “inactive”. Same read-out and setting: the same measure for `Cc1ccc(S(=O)(=O)O)cc1C`: “inactive”. Take `CCCCC(CC)COC(=O)c1ccc(C(=O)OCC(CC)CCCC)cc1` (stereo not given): the result was inactive.

`CNS(=O)(=O)c1cc(C(=O)N2CCC(CCN3C4CCC3CC(n3c(C)nc5ccccc53)C4)(c3cccc(F)c3)CC2)c(Cl)cc1F` (stereo not given): the outcome was inactive. Same read-out and setting: in the case of `CCN(C(=O)c1cc(C)cc(OC[C@H](C)Nc2ccncc2)c1)C(C)C` it was “inactive”; in that of `CCn1nc(Cc2ccccc2)cc1C1CCN(C[C@H]2C[C@H](N(C)[C@@H](C(=O)O)C(C)C)C[C@@H]2c2cccc(F)c2)CC1`, “inactive”. On the same count and under the same terms, the same measure for `CC1(C)C(=O)N(Br)C(=O)N1Br`: “inactive”. Turning to `CC(=O)OC[C@H]1O[C@@](COC(C)=O)(O[C@H]2O[C@H](COC(C)=O)[C@@H](OC(C)=O)[C@H](OC(C)=O)[C@H]2OC(C)=O)[C@@H](OC(C)=O)[C@@H]1OC(C)=O`, the compound was called inactive. On to `CCCCCCCCO`, for which the call was inactive. Turning to `COC(=O)CC(=O)OC`, the compound was called inactive.

For the compound `CC[C@H](C)C(=O)O[C@H]1C[C@@H](C)C=C2C=C[C@H](C)[C@H](CC[C@@H]3C[C@@H](O)CC(=O)O3)[C@H]21`, the compound was called inactive. Still for that read-out and setting: in the case of `COC(=O)c1ccccc1O` it was “inactive”; in that of `Cn1c(=O)c2c(ncn2C)n(C)c1=O`, “inactive”; in that of `Cc1[nH]cnc1C[C@H]1CCc2c(C)c3ccccc3n2C1=O`, “inactive”.
